Results on 34 targets are retold here after the supplement of paper PMC10849652.

The full data set covers some 7,900 targets. This sample favours those with a hit. About 0.6% of all pairs of compound and target were hits. A number with no mark means an inactive call.

Chain of UniProt Q9UHC9 (Q9UHC9 whole entry, looked up): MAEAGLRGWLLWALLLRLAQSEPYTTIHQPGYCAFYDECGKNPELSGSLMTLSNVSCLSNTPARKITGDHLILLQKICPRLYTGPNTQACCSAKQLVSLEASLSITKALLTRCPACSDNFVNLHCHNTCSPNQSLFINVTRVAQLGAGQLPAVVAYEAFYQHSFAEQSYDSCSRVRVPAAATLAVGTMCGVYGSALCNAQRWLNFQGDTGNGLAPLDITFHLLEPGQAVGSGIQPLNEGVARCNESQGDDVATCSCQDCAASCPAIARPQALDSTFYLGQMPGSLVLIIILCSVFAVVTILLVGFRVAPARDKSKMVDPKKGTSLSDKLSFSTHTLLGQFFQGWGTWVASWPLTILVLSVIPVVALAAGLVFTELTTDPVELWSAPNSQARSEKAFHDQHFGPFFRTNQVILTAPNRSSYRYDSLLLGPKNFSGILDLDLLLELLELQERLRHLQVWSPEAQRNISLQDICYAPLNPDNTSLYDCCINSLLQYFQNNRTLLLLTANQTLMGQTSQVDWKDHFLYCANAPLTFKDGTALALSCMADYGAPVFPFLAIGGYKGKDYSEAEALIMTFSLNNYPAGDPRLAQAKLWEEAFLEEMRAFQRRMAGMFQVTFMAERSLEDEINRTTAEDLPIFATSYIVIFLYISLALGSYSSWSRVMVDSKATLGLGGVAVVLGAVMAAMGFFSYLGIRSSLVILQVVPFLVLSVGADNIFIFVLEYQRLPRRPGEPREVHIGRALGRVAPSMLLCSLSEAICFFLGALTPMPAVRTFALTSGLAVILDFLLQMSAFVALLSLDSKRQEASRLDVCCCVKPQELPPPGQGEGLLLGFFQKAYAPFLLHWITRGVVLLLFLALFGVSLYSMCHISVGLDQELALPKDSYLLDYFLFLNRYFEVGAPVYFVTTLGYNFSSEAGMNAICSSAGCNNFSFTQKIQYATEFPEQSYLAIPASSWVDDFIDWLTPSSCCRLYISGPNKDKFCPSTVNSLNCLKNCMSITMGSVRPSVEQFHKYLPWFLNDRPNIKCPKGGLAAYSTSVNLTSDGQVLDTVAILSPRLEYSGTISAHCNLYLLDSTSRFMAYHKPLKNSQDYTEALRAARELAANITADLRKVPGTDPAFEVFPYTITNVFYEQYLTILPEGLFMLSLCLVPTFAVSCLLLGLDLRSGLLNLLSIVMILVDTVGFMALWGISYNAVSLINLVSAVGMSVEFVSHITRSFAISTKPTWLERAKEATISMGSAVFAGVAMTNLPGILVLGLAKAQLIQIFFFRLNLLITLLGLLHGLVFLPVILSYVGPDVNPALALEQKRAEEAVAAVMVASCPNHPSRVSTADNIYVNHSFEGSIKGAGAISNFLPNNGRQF
Chain of UniProt Q9UI43 (Q9UI43 whole entry, looked up): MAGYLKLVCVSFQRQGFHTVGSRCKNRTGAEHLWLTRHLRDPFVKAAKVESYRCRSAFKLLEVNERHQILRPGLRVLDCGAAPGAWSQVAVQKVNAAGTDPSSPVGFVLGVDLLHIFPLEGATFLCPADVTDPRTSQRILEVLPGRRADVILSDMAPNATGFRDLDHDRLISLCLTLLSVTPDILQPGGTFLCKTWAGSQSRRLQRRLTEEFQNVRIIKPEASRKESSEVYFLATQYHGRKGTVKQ
Chain of UniProt Q9BRA0 (Q9BRA0 whole entry, looked up): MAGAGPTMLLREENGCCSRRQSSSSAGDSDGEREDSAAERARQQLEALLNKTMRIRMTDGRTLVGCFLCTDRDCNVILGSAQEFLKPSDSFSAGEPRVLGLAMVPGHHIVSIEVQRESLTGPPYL
Chain of UniProt P53370 (P53370 whole entry, looked up): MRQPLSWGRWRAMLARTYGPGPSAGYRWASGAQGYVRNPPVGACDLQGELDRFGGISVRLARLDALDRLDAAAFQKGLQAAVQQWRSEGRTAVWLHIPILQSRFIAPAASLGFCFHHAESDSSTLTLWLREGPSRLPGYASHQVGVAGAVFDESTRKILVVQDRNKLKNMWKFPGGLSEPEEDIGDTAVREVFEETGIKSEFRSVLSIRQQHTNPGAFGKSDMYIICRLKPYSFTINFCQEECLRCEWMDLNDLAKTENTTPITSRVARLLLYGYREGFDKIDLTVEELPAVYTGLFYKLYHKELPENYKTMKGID
Chain of UniProt Q9UK23 (Q9UK23 whole entry, looked up): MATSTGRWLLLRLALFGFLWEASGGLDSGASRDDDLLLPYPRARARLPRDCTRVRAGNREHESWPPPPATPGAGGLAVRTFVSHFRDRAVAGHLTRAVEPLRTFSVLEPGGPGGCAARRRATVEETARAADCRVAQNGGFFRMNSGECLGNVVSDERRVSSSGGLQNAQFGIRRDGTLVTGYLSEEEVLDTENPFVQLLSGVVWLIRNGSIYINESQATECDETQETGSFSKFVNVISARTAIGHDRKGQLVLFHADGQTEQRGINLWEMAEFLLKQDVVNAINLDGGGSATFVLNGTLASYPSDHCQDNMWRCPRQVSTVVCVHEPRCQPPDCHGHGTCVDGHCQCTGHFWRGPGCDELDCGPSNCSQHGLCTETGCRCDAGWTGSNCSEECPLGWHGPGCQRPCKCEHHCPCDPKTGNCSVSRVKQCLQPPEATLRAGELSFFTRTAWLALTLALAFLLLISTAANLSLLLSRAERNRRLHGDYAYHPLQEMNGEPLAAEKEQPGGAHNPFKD
Chain of UniProt Q96RE7 (Q96RE7 whole entry, looked up): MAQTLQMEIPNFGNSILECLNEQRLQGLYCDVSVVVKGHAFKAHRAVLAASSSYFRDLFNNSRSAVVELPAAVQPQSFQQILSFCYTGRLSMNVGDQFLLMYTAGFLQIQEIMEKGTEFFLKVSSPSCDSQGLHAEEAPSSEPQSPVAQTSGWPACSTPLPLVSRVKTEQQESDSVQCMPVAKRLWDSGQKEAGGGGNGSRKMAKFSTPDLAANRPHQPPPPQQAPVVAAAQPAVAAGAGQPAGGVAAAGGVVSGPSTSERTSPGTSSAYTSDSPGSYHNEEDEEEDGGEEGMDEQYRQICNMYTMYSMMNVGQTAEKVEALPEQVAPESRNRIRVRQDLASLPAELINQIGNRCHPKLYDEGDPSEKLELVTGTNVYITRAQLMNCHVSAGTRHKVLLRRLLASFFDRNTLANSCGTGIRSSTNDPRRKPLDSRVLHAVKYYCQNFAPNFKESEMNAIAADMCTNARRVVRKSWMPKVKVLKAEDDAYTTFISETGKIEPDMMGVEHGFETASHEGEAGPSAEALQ
Chain of UniProt O60890 (O60890 whole entry, looked up): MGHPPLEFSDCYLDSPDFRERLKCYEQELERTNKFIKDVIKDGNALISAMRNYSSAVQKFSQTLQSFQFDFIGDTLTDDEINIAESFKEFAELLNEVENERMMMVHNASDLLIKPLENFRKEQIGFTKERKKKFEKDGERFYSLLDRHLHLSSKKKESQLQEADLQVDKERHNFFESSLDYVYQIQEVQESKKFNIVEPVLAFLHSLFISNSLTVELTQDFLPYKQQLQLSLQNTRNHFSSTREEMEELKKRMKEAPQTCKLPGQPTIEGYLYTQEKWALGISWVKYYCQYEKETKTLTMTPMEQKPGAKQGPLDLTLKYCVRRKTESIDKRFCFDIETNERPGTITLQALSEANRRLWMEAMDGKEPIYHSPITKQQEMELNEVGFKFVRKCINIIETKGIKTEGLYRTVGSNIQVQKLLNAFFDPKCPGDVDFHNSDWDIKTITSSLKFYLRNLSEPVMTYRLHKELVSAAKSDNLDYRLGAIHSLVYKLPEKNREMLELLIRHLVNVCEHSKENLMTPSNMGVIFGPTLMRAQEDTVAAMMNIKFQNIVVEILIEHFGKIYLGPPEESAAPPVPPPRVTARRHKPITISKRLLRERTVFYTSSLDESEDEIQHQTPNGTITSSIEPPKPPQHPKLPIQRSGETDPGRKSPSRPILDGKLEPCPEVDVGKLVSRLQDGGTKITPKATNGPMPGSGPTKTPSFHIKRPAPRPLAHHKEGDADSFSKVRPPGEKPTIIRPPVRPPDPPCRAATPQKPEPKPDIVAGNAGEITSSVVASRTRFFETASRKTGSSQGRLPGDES
Chain of UniProt Q5TFE4 (Q5TFE4 whole entry, looked up): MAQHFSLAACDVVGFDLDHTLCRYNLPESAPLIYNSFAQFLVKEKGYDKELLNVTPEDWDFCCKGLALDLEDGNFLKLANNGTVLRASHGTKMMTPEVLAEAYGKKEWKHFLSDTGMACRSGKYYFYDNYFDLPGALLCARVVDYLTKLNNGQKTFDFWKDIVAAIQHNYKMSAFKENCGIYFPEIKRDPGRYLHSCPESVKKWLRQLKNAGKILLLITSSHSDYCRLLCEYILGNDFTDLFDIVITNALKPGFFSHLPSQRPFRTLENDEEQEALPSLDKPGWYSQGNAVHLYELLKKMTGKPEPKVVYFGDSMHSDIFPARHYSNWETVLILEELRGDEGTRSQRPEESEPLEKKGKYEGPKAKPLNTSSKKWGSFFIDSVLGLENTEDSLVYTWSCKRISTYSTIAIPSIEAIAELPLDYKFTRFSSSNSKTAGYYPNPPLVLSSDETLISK
Chain of UniProt Q9ULX3 (Q9ULX3 whole entry, looked up): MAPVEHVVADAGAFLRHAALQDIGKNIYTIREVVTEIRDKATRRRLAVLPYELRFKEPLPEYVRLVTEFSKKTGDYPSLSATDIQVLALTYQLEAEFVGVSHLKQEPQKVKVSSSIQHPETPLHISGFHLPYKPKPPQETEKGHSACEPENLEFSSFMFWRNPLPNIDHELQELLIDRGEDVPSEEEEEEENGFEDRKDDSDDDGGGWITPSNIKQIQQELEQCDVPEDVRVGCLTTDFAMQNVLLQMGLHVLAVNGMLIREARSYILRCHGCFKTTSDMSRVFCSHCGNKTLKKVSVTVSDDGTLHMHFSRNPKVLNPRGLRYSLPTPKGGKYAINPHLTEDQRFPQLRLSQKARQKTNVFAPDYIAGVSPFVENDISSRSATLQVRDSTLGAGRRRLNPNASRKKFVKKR
Chain of UniProt Q70IA6 (Q70IA6 whole entry, looked up): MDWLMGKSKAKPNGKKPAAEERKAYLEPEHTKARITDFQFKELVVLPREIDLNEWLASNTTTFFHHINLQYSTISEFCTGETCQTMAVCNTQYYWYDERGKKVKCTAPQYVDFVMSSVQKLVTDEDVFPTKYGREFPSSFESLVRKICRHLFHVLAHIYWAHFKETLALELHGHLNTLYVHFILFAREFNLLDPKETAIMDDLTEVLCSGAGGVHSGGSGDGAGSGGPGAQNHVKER

Compound in one assay: Cc1sc2c(c1C)C(c1ccc(Cl)cc1)=N[C@@H](CC(=O)OC(C)(C)C)c1nnc(C)n1-2
Put plainly: log2 fold change, soluble protein after heating vs DMSO (PISA); higher = thermal stabilisation; K562 cells, 10 uM, 30 min; active = over 0.2 and 3.5 SD of the protein, either way, in both replicates (recomputed). The method, boiled down:
(§1)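 K562 cells at 2×10^6 cells/mL were exposed to 10 μM compound for 30 min, then aliquots were heated for 3 min across 48°C-58°C, pooled, and extracted in PBS containing 0.5% NP-40 at 4°C. The supernatant after 21,000xg for 90 min was taken as soluble protein and measured by TMTpro 16plex LC-MS/MS with channel sums equalised. Thermal stability is reported relative to control samples, with values from duplicates. Fold changes are given on a log2 scale.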
Turning to MSANTD2 (UniProt Q6P1R3), the log2 fold change was 0.028.

As to NOB1 (UniProt Q9ULX3), the log2 fold change was 0.067.

In the case of MOB2 isoform 3 (UniProt Q70IA6), the log2 fold change was 0.067.

Take MRPS17 (UniProt Q9Y2R5): the log2 fold change was 0.06.

For the target NEK3 (UniProt P51956), the log2 fold change was -0.032.

With NAA38 isoform 2 (UniProt Q9BRA0), the log2 fold change was -0.029.

In the case of MRPS25 (UniProt P82663), the log2 fold change is 0.059.

Turning to NA, A0A1W2PSA9, the log2 fold change is 0.006.

For NOL11 (UniProt Q9H8H0), the log2 fold change is -0.014.

For the target NAGPA (UniProt Q9UK23), the log2 fold change was -0.004.

In the case of NACC1 (UniProt Q96RE7), the log2 fold change was -0.037.

On to MLX (UniProt Q9UH92), for which the log2 fold change was 0.093.

With NUDT6 (UniProt P53370), the log2 fold change is -0.023.

As for OSBPL3 (UniProt Q9H4L5), the log2 fold change was 0.292.

As to NDUFS8 (UniProt O00217), the log2 fold change was -0.023.

Take NSUN2 (UniProt Q08J23): the log2 fold change is 0.

As to MRPL46 (UniProt Q9H2W6), the log2 fold change is 0.009.

For the target NASP (UniProt P49321), the log2 fold change was -0.022.

As for MLH1 (UniProt P40692), the log2 fold change is -0.109.

Consider NPC1L1 (UniProt Q9UHC9), for which the log2 fold change was 0.007.

Take OPHN1 (UniProt O60890): the log2 fold change was 0.008.

Take OXR1 isoform 2 (UniProt Q8N573): the log2 fold change is -0.035.

Consider NUDT7 (UniProt P0C024), for which the log2 fold change is -0.047.

In the case of MRPL34 (UniProt Q9BQ48), the log2 fold change is 0.058.

As to MRM2 (UniProt Q9UI43), the log2 fold change is 0.

Turning to NT5DC1 (UniProt Q5TFE4), the log2 fold change was 0.021.

As for MPHOSPH8 isoform 2 (UniProt Q99549), the log2 fold change is 0.089.

On to MON1A (UniProt Q86VX9), for which the log2 fold change is -0.071.

Compound in a further assay: c1ccc([C@@H]2C[C@H]2NC2CCNCC2)cc1
The assay is described as above. The method, boiled down: as §1
Consider NOB1 (UniProt Q9ULX3), for which the log2 fold change was -0.06.

MOB2 isoform 3 (UniProt Q70IA6): the log2 fold change is -0.096.

In the case of MRPS17 (UniProt Q9Y2R5), the log2 fold change is -0.064.

In the case of NEK3 (UniProt P51956), the log2 fold change was -0.094.

Take OSBPL2 (UniProt Q9H1P3): the log2 fold change is -0.09.

With NAA38 isoform 2 (UniProt Q9BRA0), the log2 fold change is -0.124.

As to MRPS25 (UniProt P82663), the log2 fold change is 0.014.

As to NA, A0A1W2PSA9, the log2 fold change was 0.104.

On to MYO19 (UniProt Q96H55), for which the log2 fold change was 0.088.

Regarding NOL11 (UniProt Q9H8H0), the log2 fold change was 0.025.

As for NAGPA (UniProt Q9UK23), the log2 fold change was 0.061.

Turning to NACC1 (UniProt Q96RE7), the log2 fold change was -0.015.

For NELFCD (UniProt Q8IXH7), the log2 fold change was 0.034.

On to MLX (UniProt Q9UH92), for which the log2 fold change is -0.011.

Consider NUDT6 (UniProt P53370), for which the log2 fold change was -0.212.

For OSBPL3 (UniProt Q9H4L5), the log2 fold change was 0.14.

As to NDUFS8 (UniProt O00217), the log2 fold change was -0.02.

In the case of NSUN2 (UniProt Q08J23), the log2 fold change was 0.003.

As to NA, A0A2R8Y3M9, the log2 fold change is 0.161.

As for MRPL46 (UniProt Q9H2W6), the log2 fold change is 0.026.

As for NOLC1 isoform 3 (UniProt Q14978), the log2 fold change was -0.021.

In the case of NASP (UniProt P49321), the log2 fold change is 0.013.

As for MLH1 (UniProt P40692), the log2 fold change was -0.065.

Consider NPC1L1 (UniProt Q9UHC9), for which the log2 fold change was 0.047.

Regarding OPHN1 (UniProt O60890), the log2 fold change is 0.07.

As for NUMBL (UniProt Q9Y6R0), the log2 fold change was -0.009.

As to OXR1 isoform 2 (UniProt Q8N573), the log2 fold change is -0.101.

With MRPL34 (UniProt Q9BQ48), the log2 fold change was -0.051.

With MRM2 (UniProt Q9UI43), the log2 fold change is -0.052.

For the target NT5DC1 (UniProt Q5TFE4), the log2 fold change is 0.011.

On to MPHOSPH8 isoform 2 (UniProt Q99549), for which the log2 fold change was 0.061.
